Test results reported in PubChem BioAssay (NCI).
About 83,000 compounds went through this panel and 20% of them were active in at least one assay; those are over-represented in the sample as a whole.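 Compound tested at a single concentration for 48 hours in 96-well plates; a percent growth value below 10 was scored as active.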 Values without a mark were called inactive. The source made the active and inactive calls.

Experiments:
Experiment in all cases: NCI-60 one-dose screen, 48 h (100 = growth as untreated, 0 = no growth, -100 = all killed)
Conditions in all cases: 10 µM unless noted
SK-MEL-2 melanoma = tested on: SK-MEL-2 melanoma
EKVX NSCLC = tested on: EKVX NSCLC
SN12C renal = tested on: SN12C renal
UO-31 renal = tested on: UO-31 renal
TK-10 renal = tested on: TK-10 renal
ACHN renal = tested on: ACHN renal
CAKI-1 renal = tested on: CAKI-1 renal
A498 renal = tested on: A498 renal
CCRF-CEM leukemia = tested on: CCRF-CEM leukemia
MOLT-4 leukemia = tested on: MOLT-4 leukemia
SR leukemia = tested on: SR leukemia
RPMI-8226 leukemia = tested on: RPMI-8226 leukemia
OVCAR-8 ovarian = tested on: OVCAR-8 ovarian
OVCAR-5 ovarian = tested on: OVCAR-5 ovarian
OVCAR-4 ovarian = tested on: OVCAR-4 ovarian
SK-OV-3 ovarian = tested on: SK-OV-3 ovarian
IGROV1 ovarian = tested on: IGROV1 ovarian
OVCAR-3 ovarian = tested on: OVCAR-3 ovarian
HS 578T breast = tested on: HS 578T breast
NCI/ADR-RES ovarian = tested on: NCI/ADR-RES ovarian

Compound | growth (SK-MEL-2 melanoma) | growth (EKVX NSCLC) | growth (SN12C renal) | growth (UO-31 renal) | growth (TK-10 renal) | growth (ACHN renal) | growth (CAKI-1 renal) | growth (A498 renal) | growth (CCRF-CEM leukemia) | growth (MOLT-4 leukemia) | growth (SR leukemia) | growth (RPMI-8226 leukemia) | growth (OVCAR-8 ovarian) | growth (OVCAR-5 ovarian) | growth (OVCAR-4 ovarian) | growth (SK-OV-3 ovarian) | growth (IGROV1 ovarian) | growth (OVCAR-3 ovarian) | growth (HS 578T breast) | growth (NCI/ADR-RES ovarian)
Cc1[nH]n(-c2ccccc2)c(=O)c1C=NC(=S)C(N)=S | 109% | 103% | 105% | 85.2% | 125% | 100% | 97.2% | 93.8% | 94.1% | 102% | 89.9% | 94.6% | 99.9% | 109% | 104% | 96% | 112% | 108% | 92.1% | 101%
NCCCN1CCCC1=O | 117% | 122% | 97.5% | 95.7% | 100% | 113% | 109% | 103% | 114% | 97.1% | 88.2% | 107% | 97.5% | 110% | 111% | 116% | 104% | 112% | 109% | 101%
C/C(=N\Nc1ccc([N+](=O)[O-])cc1[N+](=O)[O-])c1ccc(Br)cc1 | 97.4% | 96.4% | 96.2% | 85% | 105% | 105% | 98.1% | 102% | 96.5% | 104% | 84.4% | 93.1% | 96.8% | 123% | 105% | 108% | 110% | 99.7% | 104% | 106%
C1Cc2onc(-c3noc4c3CCC4)c2C1 | 124% | 104% | 96.2% | 87.9% | 105% | 114% | 94.5% | 136% | 101% | 110% | 99.1% | 113% | 110% | 103% | 105% | 106% | 114% | 115% | 114% | 115%
c1ccc(Oc2c3ccccc3nc3ccccc23)cc1 | 39.9% | 62.1% | 24.3% | 43.8% | 57.6% | 31.9% | -20.4% (active) | 33% | 14.2% | 14.5% | -0.679% (active) | -20.9% (active) | 23.7% | 35.3% | 15% | 39% | -9.18% (active) | -3.62% (active) | 12.2% | 47.6%
NC(=O)c1cc2c3ccccc3ccn2c1-c1ccccc1 | -7.59% (active) | 14.5% | 28.5% | 32.2% | 47.7% | 23.6% | -9.87% (active) | 34.4% | 2.84% (active) | 7.02% (active) | -22.3% (active) | 7.04% (active) | 8.3% (active) | 33.5% | 43.2% | 12.7% | 20.2% | -20.6% (active) | 70.3% | -12% (active)
N#Cc1ccc(OC(=O)Nc2cc(Cl)cc(Cl)c2)cc1 | -42.5% [100 µM] (active) | -2.41% [100 µM] (active) | -14% [100 µM] (active) | 5.42% [100 µM] (active) | -4.01% [100 µM] (active) | 0.368% [100 µM] (active) | -27.5% [100 µM] (active) | -19.7% [100 µM] (active) | 2.17% [100 µM] (active) | -14.4% [100 µM] (active) | -30.4% [100 µM] (active) | -13% [100 µM] (active) | 7.55% [100 µM] (active) | 9.02% [100 µM] (active) | 11.4% [100 µM] | -6.95% [100 µM] (active) | 18% [100 µM] | 7.77% [100 µM] (active) | -11.5% [100 µM] (active) | -4.12% [100 µM] (active)
CCc1ccccc1C(=O)N(CC)CC | 123% | 96.6% | 105% | 91.1% | 106% | 104% | 99.7% | 86.1% | 97.5% | 96.4% | 96.3% | 103% | 105% | 99.4% | 108% | 118% | 103% | 110% | 110% | 109%
O=C(c1ccc(Cl)cc1)N1CCCCC1 | 102% | 98.1% | 92.2% | 93.3% | 91% | 101% | 97.4% | 73.3% | 93.3% | 98.9% | 96.9% | 102% | 106% | 102% | 113% | 105% | 105% | 112% | 23.2% | 102%
O=C(c1cccc(C(=O)c2ccc3c4c(cccc24)C(=O)N(c2ccccc2)C3=O)c1)c1ccc2c3c(cccc13)C(=O)N(c1ccccc1)C2=O | 111% | 104% | 92.4% | 89.8% | 115% | 102% | 100% | 86.7% | 89.9% | 90.9% | 57.4% | 72.4% | 88.8% | 111% | 77.4% | 102% | 104% | 98.8% | 97.6% | 96.9%
CCCc1cccc(CCC)c1NC(=O)Nc1cc(Cl)cc(Cl)c1 | 106% | 109% | 91% | 69.7% | 106% | 101% | 83.5% | 95.9% | 91.6% | 101% | 108% | 96.7% | 101% | 104% | 95.3% | 101% | 108% | 103% | 98.2% | 110%
CCC(C)C1CCC(O)CC1 (stereo not given) | 104% | 113% | 108% | 90.7% | 103% | 105% | 96.6% | 103% | 125% | 104% | 93.7% | 107% | 100% | 108% | 99.4% | 109% | 110% | 108% | 104% | 103%
O=C(NCCc1ccccc1)/C(=C\c1ccc(Cl)cc1Cl)NC(=O)c1ccccc1 | 114% | 96% | 96.1% | 88.5% | 96.6% | 98.9% | 92.9% | 87.5% | 97.9% | 94.7% | 87.6% | 92% | 95.3% | 101% | 98.7% | 97.6% | 96.3% | 94.1% | 96.4% | 91.8%
CC(C)C(=O)OCCOc1ccc(C(C)(C)C)cc1 | 92.3% | 103% | 89.4% | 89.6% | 93.7% | 101% | 100% | 94.2% | 98.6% | 114% | 98.6% | 97.7% | 99.5% | 103% | 98.6% | 108% | 104% | 107% | 93.9% | 100%
O=C(O)CC1=CCCCC1 | 119% | 97.5% | 104% | 89.1% | 108% | 91.1% | 97.7% | 74.8% | 96.9% | 97.5% | 96.7% | 96.6% | 104% | 98.5% | 100% | 117% | 96.1% | 101% | 108% | 96.9%
C=C(C)COc1ccc(C(C)(C)C)cc1 | 101% | 98.9% | 103% | 95.3% | 97.1% | 105% | 96.2% | 105% | 103% | 111% | 96.3% | 104% | 95.4% | 106% | 103% | 95.9% | 112% | 102% | 90.1% | 107%
